# Results published in PubChem BioAssay AID720641 (ICCB-Longwood Screening Facility, Harvard Medical School, 2013).
# Among all 170,000 compounds or so, about 900 (0.53%) were called active.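 The calls were made as follows: active = relative growth at most 50% at the other temperature and 20+ points below 30 °C, or under 10% at both; inactive = the rest, inconclusive results apart.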 The full list was thinned out, with actives kept by preference.
# Assay: Staphylococcus aureus RN4220 growth blockers – two temperatures, LtaS inhibitor project, primary screen (AID 720641)
# Details: S. aureus RN4220 growth, OD600, 20 h, 42 °C, stronger effect = lower value
Compound,relative growth,relative growth (measured here: growth at 30 °C) [%]
CN(C)/N=C/c1ccc(OC(=O)c2ccco2)cc1,91.3% (inactive),89.5
CN(C)[C@@H]1C(=O)C(C(N)=O)=C(O)[C@@]2(O)C(=O)C3=C(O)c4c(O)ccc(Cl)c4[C@@H](O)[C@H]3C[C@@H]12,-0.41% (active),-1
Cc1cnc(C(=O)OCc2cc(=O)n3ccsc3n2)cn1,86.6% (inactive),101
Cc1cc(C)cc(NS(=O)(=O)c2ccc3c(c2)CC(=O)N3)c1,96.8% (inactive),77
CCC(CC)C(=O)N(c1ccc(OC)cc1OC)C1C=CS(=O)(=O)C1 (stereo unspecified),99.8% (inactive),90.8
Cc1c(/C=C/C(=O)Oc2ccc(C#N)cc2)sc2ccccc12,110% (inactive),87.3
NC(=O)c1oc2ccccc2c1NC(=O)Cc1ccc(Cl)cc1,89.8% (inactive),77.5
CCC(C)NC(=O)Cn1nc(-c2ccccc2)c2cc(Cl)ccc21 (stereo unspecified),105% (inactive),86.8
COC(=O)c1ccc2c(c1)NC(=O)C(C)N2 (stereo unspecified),95.5% (inactive),65.5
COc1ccc(F)cc1C(O)CSCc1ccccc1 (stereo unspecified),124% (inactive),84.8
FC(F)(F)c1cc(-c2ccc(Br)cc2)n[nH]1,8.64% (active),4.24
CN(C)S(=O)(=O)c1ccc(C(=O)Nc2nnc(C3CC3)o2)cc1,78.8% (inactive),59.5
CCc1ccc2[nH]c(=O)c(CN(Cc3ccco3)C(=S)NCC(C)C)cc2c1,84% (inactive),74.7
CC(C)CC(=O)n1c(=O)oc2ccccc21,96.6% (inactive),101
CC1CCN(C(=O)COc2ccc(-c3nn(C)c(=O)c4ccccc34)cc2)CC1,86.8% (inactive),89.7
O=S(=O)(NC1CCCC1)c1ccc(S(=O)(=O)N2CCN(c3ncccn3)CC2)cc1,100% (inactive),79.4
CC1CCCCN1C(=O)c1ccc(Br)cc1 (stereo unspecified),99.9% (inactive),91.1
CC(Oc1ccccc1)C(=O)NC1CCCCC1 (stereo unspecified),110% (inactive),98.3
CCCOc1c(Br)cc(C(=O)O)cc1OC,90.2% (inactive),101
CCn1nc(C(=O)OCCCCN2C(=O)c3ccccc3C2=O)c2ccccc2c1=O,98.7% (inactive),94.4
Cc1ccc2nc(CN3CCc4sccc4C3c3cccs3)cn2c1 (stereo unspecified),0.12% (active),-0.28
Oc1ccc(SSc2ccc(O)cc2)cc1,3.56% (active),3.94
CC(C)=CCOc1ccc2c3c(c(=O)oc2c1C)CCCC3,97.9% (inactive),97.1
